# HEK293 tox – HEK 293 cell cytotoxicity; HEK 293 viability, ATP luminescence (CellTiter-Glo), 48-72 h; Potency, µM (doses to about 115 µM), for inactives: at the top dose activity change, negative = cytotoxicity, usual class: inhibitors; hit rate 6.6% among 94,000; AID 1345083; further: on the % scale 0 is the no-effect control and ±100 the full control effect; nearly all actives have a fitted effect of over 60% in size
#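 Cells seeded first (HEK 293, 250 cells/well), then compound added by pintool. Incubation ran 48 or 72 hr at 37 degree Celsius. CellTiter-Glo was added and luminescence imaged after 10 min at room temperature.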
# GPT2 inhibitor – GPT2 alanine aminotransferase inhibition. Q8TD30. Recombinant GPT2, coupled pyruvate oxidase/HRP Amplex Red fluorescence. Potency, µM (doses to about 57.7 µM), for inactives: at the highest dose activity change, negative = inhibition, hits mostly inhibitors. hit rate 0.25% among 100,000; further: on the % scale 0 is the no-effect control and ±100 the full control effect; nearly all actives have a fitted effect of over 60% in size
#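 Fluorescence of coupled pyruvate oxidase/HRP/Amplex Red system (50uM Amplex, 30 min, dark) reports pyruvate formed by GPT2. Enzyme reaction: 10ng/uL GPT2, 2mM L-alanine, 250uM a-KG, 30 min room temperature, pH 7.5; 50uM AOA control.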
# NIH3T3 tox – cytotoxic compounds in NIH 3T3 cells. NIH 3T3 viability, CellTiter-Glo ATP luminescence, 48-72 h. Potency, µM (titrated, usually from 96.7 µM), for the others: top-dose activity change, negative = cytotoxicity, most hits filed as inhibitors. hit rate 4.3% among 94,000; further: on the % scale 0 is the no-effect control and ±100 the full control effect; nearly all actives have a fitted effect of over 55% in size
#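 Viability of NIH 3T3 cells after 48 or 72 hr compound treatment at 37 °C was assessed by CellTiter-Glo, with luminescence imaged following a 10 min room-temperature step.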
# hNpr1 antagonist – blocks ANP-stimulated signaling of human Npr1 receptor; P16066; HEK293 hNpr1 GloSensor cGMP, ANP-stimulated luminescence; Potency, µM (series often up to 46.3 µM), without a hit: at the highest dose activity change, negative = inhibition, usual class: inhibitors; hit rate 1.6% among 76,000; AID 1347048; calls by dose curve; further: on the % scale 0 is the no-effect control and ±100 the full control effect; nearly all actives have a fitted effect of over 60% in size
#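 Compound pre-incubated 30 min at room temperature on GloSensor-loaded HEK293 cells stably carrying hNpr1 and the pGS-40F cGMP biosensor. Stimulation uses hNppA at 0.1 nM final; luminescence is taken at baseline and 20 min post-agonist.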
# Luciferase inh – inhibitors of firefly (Photinus pyralis) luciferase; P08659; purified P. pyralis luciferase, luminescence, biochemical; Potency, µM (doses to about 115 µM), most hits filed as inhibitors; hit rate 2.5% among 76,000; AID 1347043; further: on the % scale 0 is the no-effect control and ±100 the full control effect; nearly all actives have a fitted effect of over 65% in size
#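 Biochemical qHTS: compound (6-point titration) added to 10uM D-luciferin plus 10uM ATP in Tris acetate pH 7.5 buffer with Mg, Tween-20 and BSA, then purified enzyme at 10nM; light output imaged.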
# NPR1 antag cnf – hNpr1 antagonism, confirmation assay; shares compounds with hNpr1 antagonist; HEK293 hNpr1 cGMP GloSensor luminescence, ANP-stimulated; Potency, µM (top dose mostly 57.6 µM), without a hit: at the highest dose activity change, negative = inhibition, usual class: inhibitors; hit rate 76% among 1,400; calls by dose curve; further: nearly all actives have a fitted effect of over 70% in size
# Npr2 selectivity – antagonizes human Npr2, subtype selectivity check | AID 1347046 | HEK293 hNpr2 GloSensor cGMP luminescence, CNP-stimulated | Potency, µM (series often up to 57.6 µM), inactives show top-dose activity change, negative = inhibition, actives largely listed as inhibitors | shares compounds with hNpr1 antagonist | hit rate 67% among 1,400; calls by dose curve; further: nearly all actives have a fitted effect of over 70% in size
# Target sequence (P20594 whole entry, looked up): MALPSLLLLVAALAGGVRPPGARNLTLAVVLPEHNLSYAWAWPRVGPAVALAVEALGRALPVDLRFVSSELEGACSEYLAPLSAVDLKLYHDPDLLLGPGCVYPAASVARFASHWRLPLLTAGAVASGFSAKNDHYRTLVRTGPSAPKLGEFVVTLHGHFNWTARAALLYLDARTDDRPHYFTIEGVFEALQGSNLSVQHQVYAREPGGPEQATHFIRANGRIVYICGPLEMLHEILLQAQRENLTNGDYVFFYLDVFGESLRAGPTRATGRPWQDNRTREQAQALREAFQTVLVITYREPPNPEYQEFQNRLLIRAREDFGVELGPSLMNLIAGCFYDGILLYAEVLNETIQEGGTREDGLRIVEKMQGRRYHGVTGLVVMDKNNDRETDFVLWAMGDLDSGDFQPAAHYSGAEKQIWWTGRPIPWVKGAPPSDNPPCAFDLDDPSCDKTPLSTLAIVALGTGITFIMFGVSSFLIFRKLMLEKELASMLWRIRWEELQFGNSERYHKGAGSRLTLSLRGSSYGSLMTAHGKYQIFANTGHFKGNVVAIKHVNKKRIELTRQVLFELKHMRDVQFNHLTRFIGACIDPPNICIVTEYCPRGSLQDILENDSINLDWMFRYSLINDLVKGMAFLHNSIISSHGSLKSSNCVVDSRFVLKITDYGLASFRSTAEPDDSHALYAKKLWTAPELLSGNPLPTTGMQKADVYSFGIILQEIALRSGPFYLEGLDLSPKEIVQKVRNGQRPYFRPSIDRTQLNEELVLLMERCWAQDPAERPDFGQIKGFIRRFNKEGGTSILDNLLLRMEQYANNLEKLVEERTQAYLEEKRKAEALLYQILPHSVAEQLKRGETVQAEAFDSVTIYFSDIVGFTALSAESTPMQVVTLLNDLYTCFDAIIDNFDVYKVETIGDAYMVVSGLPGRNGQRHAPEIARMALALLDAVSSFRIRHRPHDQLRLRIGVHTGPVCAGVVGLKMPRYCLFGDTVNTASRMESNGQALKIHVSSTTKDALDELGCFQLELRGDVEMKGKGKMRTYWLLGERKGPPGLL
# FLuc inh counter – inhibits firefly luciferase, false Npr1 antagonist flag | Potency, µM (titrated, usually from 57.6 µM), for inactives: top-dose activity change, negative = inhibition, most hits filed as inhibitors | shares compounds with hNpr1 antagonist | purified FLuc enzyme, luminescence, Km substrate | hit rate 0.7% among 1,400; further: series mostly up to about 58 µM; 0% is about no effect
# GloSensor cGMP – counter-screen for Npr1 antagonists: GloSensor control cell line; Potency, µM (series often up to 57.6 µM), for inactives: at the top dose activity change, negative = inhibition, most hits filed as inhibitors; HEK293 GloSensor cGMP, SNP-stimulated, luminescence; shares compounds with hNpr1 antagonist; hit rate 69% among 1,400; AID 1347051; calls by dose curve; further: on the % scale 0 is the no-effect control and ±100 the full control effect; nearly all actives have a fitted effect of over 70% in size
# An asterisk follows results filed as active; i = inactive; ? = inconclusive; . = no result given; ! = a repeat was not active; [ ] = another dose, or the depositor's remark. This is a sample that favours compounds with a hit; in the whole collection about 10% have one here. Unless noted, the call rests on the fitted dose curve; in most records, active means well fitted curve in the direction sought with a large enough effect; inconclusive means small, poorly fitted or top-dose-only effect, or another doubt; inactive means no such curve, though single readings can be large; an effect the other way counts as inactive or inconclusive. Potency means the concentration at half of the fitted maximal effect.
SMILES,HEK293 tox,GPT2 inhibitor,NIH3T3 tox,hNpr1 antagonist,Luciferase inh,NPR1 antag cnf,Npr2 selectivity,FLuc inh counter,GloSensor cGMP
C=C1C(=C/C=C2\CCC[C@]3(C)[C@@H]([C@H](C)/C=C/[C@@H](O)C4CC4)CC[C@@H]23)C[C@@H](O)C[C@@H]1O,.,1%,.,.,.,.,.,.,.
O=C(Nc1ccc(Cl)cc1)c1nc2c(o1)CCN(CC1CCCC1)CC2,?,3%[88.5 µM],?,28µM*,i,35µM*,31µM*,-14%[86.2 µM],25µM*
Cc1nn(C)c2nc(N3CCC(C#N)(c4ccccc4)CC3)sc12,28µM*,1%[11.5 µM],?,16µM*,i,22µM*,24µM*,0%,22µM*
Cc1ccc(-c2cc(N3CCCN(C(=O)C(C)Oc4ccccc4)CC3)n[nH]2)cc1C (stereo not given),?,?,?,-19%,i,.,.,.,.
O=C(NCc1cccc(C(F)(F)F)c1)c1ccc2nnc(-c3cccc(C(F)(F)F)c3)n2c1,?,-21%,?,.,.,.,.,.,.
OCC1CN(c2ncccn2)CC12CCN(Cc1c[nH]c3ccccc13)CC2 (stereo not given),-5%,?,-11%,1%,i,.,.,.,.
Cc1cc(C)cc(-c2ccc(CN3CCCC(NC(=O)Nc4ccc(Cl)cc4)C3)cc2)c1 (stereo not given),-4%,5%,-14%,.,.,.,.,.,.
COc1ccc(-c2noc(CC3CCN(C(=O)CCc4cccc(OC)c4)CC3)n2)cc1,?,i,?,13µM*,i,22µM*,22µM*,0%,17µM*
Cc1noc2c(-c3cn[nH]c3)cc(-c3cccc(C(F)(F)F)c3)nc12,35µM*,2%[88.5 µM],25µM*,?,i,?,-29%[86.2 µM],-8%[86.2 µM],-16%[86.2 µM]
COc1ccc(NC(=O)C2CCN(c3ccnc4ccnn34)CC2)cc1,?,-15%[88.5 µM],-17%[138 µM],.,.,.,.,.,.
COC(=O)c1cccc(NC(=S)N[C@H]2CO[C@H]3[C@@H]2OC[C@@H]3n2cc(-c3ccccc3)nn2)c1,?,-5%,?,11µM*,i,12µM*,17µM*,-7%,12µM*
Cc1nc(CN2Cc3nc(N(C)c4ccccc4)ccc3OCC2=O)cs1,?,-13%[88.5 µM],?,?,i,.,.,.,.
CC(C)c1ccc(NC(=O)N[C@H]2CO[C@H]3[C@@H]2OC[C@H]3OC(=O)Nc2ccc(Oc3ccccc3)cc2)cc1,?,-7%,?,?,i,19µM*,19µM*,0%,19µM*
CC(C)C(=O)N1CCC(Oc2cnc3c(ccn3-c3cncnc3)c2)CC1,-19%[172 µM],1%[88.5 µM],?,0%[70.6 µM],i,.,.,.,.
O=C(NCC(F)F)C1CCN(Cc2ccccc2-c2ccccc2F)CC1,-20%,.,-16%,.,.,.,.,.,.
CN(Cc1ccc(-c2ccccc2)cc1)C(=O)c1ccccc1,?,i,?,?,?,.,.,.,.
CC(=O)c1ccc(N2CCN(C(=O)c3cc4n(n3)CC(c3ccc(Cl)cc3)OC4)CC2)cc1 (stereo not given),?,i,?,11µM*,i,22µM*,24µM*,-2%,24µM*
Cc1cccc(-n2ncc3c2CCCC3NC(=O)CCC(F)(F)F)c1C (stereo not given),?,-31%,-27%,?,i,24µM*,?,2%,24µM*
O=C(NCCOc1ccccc1)c1cnc2n1CCN(Cc1c[nH]c3ccccc13)CC2,100µM*,-7%[88.5 µM],?,?,i,31µM*,?,4%[86.2 µM],35µM*
O=C(c1ccc(F)cc1Cl)N1CCN(c2cc(-c3ccc(F)cc3)[nH]n2)CC1,?,i,?,11µM*,i,17µM*,19µM*,-1%,15µM*
COC(=O)NC1CCN(c2nccc(Nc3ccc(OC)cc3)n2)CC1,?,i,-33%,.,.,.,.,.,.
CCOc1ccccc1C(=O)N1CCc2[nH]nc(-c3ccc(F)c(F)c3)c2C1,?,?,?,?,i,?,?,2%,?
CNC(=O)c1cc(C2CC2)nc2onc(C3CCCN3C(=O)c3ccncc3)c12 (stereo not given),i,.,i,.,.,.,.,.,.
O=C(NCc1ccccc1)C1CCCN1Cc1ccc(-c2cncnc2)cc1 (stereo not given),?,-3%,-21%,.,.,.,.,.,.
COc1ccc(C(=O)N[C@H]2CO[C@H]3[C@@H]2OC[C@H]3OC(=O)Nc2ccccc2)cc1,63µM*,i,?,32µM*,i,40µM*,35µM*,-9%[86.2 µM],35µM*
SMILES,HEK293 tox,GPT2 inhibitor,NIH3T3 tox,hNpr1 antagonist,Luciferase inh,NPR1 antag cnf,Npr2 selectivity,FLuc inh counter,GloSensor cGMP
Cc1ccc(F)c(C(CC(=O)NCc2ccco2)c2c[nH]c3ccc([N+](=O)[O-])cc23)c1 (stereo not given),40µM*,4%,32µM*,-29%,i,?,?,3%,?
O=c1[nH]c(C2CCCN(Cc3ccc(-c4cccs4)cc3)C2)nc2ccc(F)cc12 (stereo not given),40µM*,-1%,?,16µM*,i,24µM*,27µM*,1%,31µM*
CC(=O)Nc1ccc(S(=O)(=O)N[C@H]2CO[C@H]3[C@@H]2OC[C@@H]3Nc2nccc(-c3ccco3)n2)cc1,25µM*,-7%,?,13µM*,i,24µM*,24µM*,0%,27µM*
COC[C@@H]1CN(Cc2c(OC)cccc2OC)C[C@H]1c1ccncc1,35µM*,i,?,6.3µM*,i,15µM*,15µM*,0%,14µM*
O=c1[nH]c(C2CCN(Cc3cccc(-c4cccs4)c3)CC2)nc2ccc(F)cc12,22µM*!,0%,28µM*,?,i,-27%,?,1%,?
CCCN(CC1CCOC1)S(=O)(=O)c1cc(C)ccc1C (stereo not given),-26%,-22%,-6%,0%,i,.,.,.,.
O=C(Nc1ccc(Oc2ccccc2)cc1)c1cc2n(n1)CC(c1ccc(Cl)cc1)OC2 (stereo not given),?,-1%,-28%,3.5µM*,i,3.9µM*,4.8µM*,2%,3.9µM*
